# The whole screen tested about 360,000 compounds, of which about 7,500 (2.1%) were called active. About 20% were inconclusive and are not listed. What follows is part of a selection rich in actives, with near analogues and random picks from the rest. Values without a mark were called inactive. Calls come from the whole dose curve; as a rule, active = well fitted inhibition curve with a large enough effect; inconclusive = small, poorly fitted or top-dose-only effect, or effect the other way; inactive = flat fitted curve, though single readings scatter.
# Assay: Nrf2 qHTS screen for inhibitors; note: nearly all actives have a fitted effect of over 60% in size
# Conditions: A549 ARE-Fluc reporter, luciferase luminescence, 18-24 h; series mostly up to 46 µM; activity change, negative = inhibition: at the top concentration
# Description: NIH Molecular Libraries Probe Production Network [MLPCN]
# NIH Chemical Genomics Center [NCGC]
# Assay Provider: Shyam Biswal, Johns Hopkins University
# Nrf2 is a transcription factor that maintains cellular redox homoestasis and protects cells from xenobiotics. Nrf2 binds to the antioxidant response element (ARE) to induce gene expression of a broad spectrum of genes that encode for antioxidants. […] Finding a small molecule that act as an inhibitor of Nrf2 function would represent a novel therapeutic target that could lead to improvement in survival of patients undergoing chemo- and/or radio- therapy.
# This is the Nrf2 activity measured in the luminescent read.
# 1. Shibata, T., et al., Genetic Alteration of Keap1 Confers Constitutive Nrf2 Activation and Resistance to Chemotherapy in Gallbladder Cancer. Gastroenterology, 2008.
# 2. Sjoblom, T., et al., The consensus coding sequences of human breast and colorectal cancers. Science, 2006. 314(5797): p. 268-74.
# NCGC Assay Protocol Summary:
# A concentration-response assay was performed with A549 ARE_Fluc cells which are suspended in 5% FBS OPTI-MEM. Five uL were dispensed into 1536-well white TC-treated plate using the Kalypsys dispenser to achieve a density of 5000 cells/well in all columns except column 1. The plate is incubated at 37deg C at 5% CO2 for 2 hours before 23 nL of compounds are added with the Kalypsys pin tool equipped with a 1,536-pin array containing 10-nL slotted pins (FP1S10, 0.457-mm diameter, 50.8 mm long; V&P Scientific). The control compounds Budesonide and Staurosporine are both added at a concentration of 2mM and Budesonide is also added as a 1:10 titration, starting at 200uM, to achieve dose-response. After an 18-24 hour incubation at 37deg C at 5% CO2, 5ul of medium is added to column 1. Afterwards 1ul of 5x of CellTiter-Fluor (Promega) is added to every well. The plate is then incubated at 37deg C at 5% CO2 for 30 minutes before they are read on the ViewLux (Perkin Elmer) for a fluorescent read Ex=405(10)/Em=525(10) for a 3 second exposure, 2x binning, and high gain. Then 3 uL of 3x BugLite is dispensed into all wells and the plate is incubated at ambient room temperature for 15 minutes. Afterwards another ViewLux read is performed using the clear filter to get a luminescent read with the settings of 40 second exposure, 2x binning, and high gain. Cytotoxicity is assessed through the first fluorescent read and then biochemical activity against Nrf2 is measured in the luminescent read.
# % is set by controls: 0 for no effect and ±100 for the full control effect; potency is the fitted concentration of half-maximal effect.
Compound,"activity change, negative = inhibition",Potency
CC(C)Oc1cccc(C(=O)C2CCCN(C3CCOCC3)C2)c1 (stereo not given),-9.14%,–
O=C1NC(=O)C(Cc2ccccc2)C(=O)N1,2.99%,–
NS(=O)(=O)c1ccc(CCNC(=O)c2ccc(Cl)c(S(=O)(=O)N3CCCCCC3)c2)cc1,–,10.3 µM (active)
C[C@]12CCC3C(CC[C@H]4[C@H](O)[C@H](O)CC[C@]34C)C1CCC2=O (stereo not given in full),-6.32%,–
COc1ccc2c(c1)[C@]13CCCCC1C(C2)N(C)CC3 (stereo not given in full),-3.89%,–
CCC(=O)OC(Cc1ccccc1)(c1ccccc1)C(C)CN(C)C (stereo not given),-0.661%,–
CC(=O)C1(O)CCC2C3CCC4=C(Cl)C(=O)CCC4(C)C3CCC21C (stereo not given),-13.3%,–
CCOC(=O)CC(SP1(=S)OCC2(CCCCO2)C(C2CCCCO2)O1)C(=O)OCC (stereo not given),-7.98%,–
Cn1cc(C(=O)OCC(=O)N2CCCC2)c2ccccc21,5.8%,–
CCn1cc2nc(SCc3ccccc3Cl)n(CCc3ccccc3)c(=O)c2n1,–,18.4 µM (active)
CC1CCCN1CCC(C(N)=O)(c1ccccc1)c1ccccc1 (stereo not given),-3.33%,–
Cc1ccc(N(C)C(=O)Oc2cccc3ccc(C)nc23)cc1,-14.6%,–
Cc1cc(C(=O)OCC(=O)Nc2c(F)cccc2F)c(C)n1C1CC1,-16.9%,–
CCCCCCCCCCCCn1ccc(=N)cc1,–,20.6 µM (active)
O=c1[nH]c(=O)n(CCc2ccc(F)cc2)c(O)c1/C=N/N1CCCCC1,-3.29%,–
O=C1C2(Cl)C3(Cl)C4(Cl)C(Cl)(Cl)C5(Cl)C3(Cl)C1(Cl)C5(Cl)C24Cl (stereo not given),-14%,–
COC1=C[C@@H]2[C@@H]3Cc4ccc(OC)c(O)c4[C@]2(CCN3C)CC1=O,3.67%,–
CC1([N+](=O)[O-])COP(=O)(Nc2ccc(F)cc2)OC1 (stereo not given),-6.18%,–
CN(C)C(=O)Oc1ccc(NC(=O)N2CCOCC2)cc1,3.42%,–
CC1CC=CCC12C(=O)NC(=S)NC2=O (stereo not given),13.2%,–
C[C@]12CCCCC1=CC(=O)C1C2CC[C@@]2(C)C1C[C@@H](F)[C@@H]2O (stereo not given in full),-20%,–
CN1CCc2cc3c(cc2[C@H]1[C@@H]1OC(=O)c2c1ccc1c2OCO1)OCO3,6.77%,–
c1ccc(C(CN2CCCCC2)c2ccccc2)cc1,2.82%,–

Compound,"activity change, negative = inhibition",Potency
c1ccc(Cc2nn3c(Cn4cnc5ccccc54)nnc3s2)cc1,–,23.1 µM (active)
CC(CC(C#N)(c1ccccc1)c1ccccc1)N1CCCCC1 (stereo not given),3.56%,–
C[C@]12CCC3C(CC[C@H]4C[C@@H](O)CC[C@]34C)C1CC[C@@H]2O (stereo not given in full),-12.6%,–
CC[C@H]1CC2CN3CCc4c([nH]c5ccccc45)C(C(=O)OC)(C2)C13 (stereo not given in full),-5.41%,–
c1cc2c(cc1C1OCC3C(c4ccc5c(c4)OCO5)OCC13)OCO2 (stereo not given),-12.8%,–
CC12CCC(O)CC1CCC1C2CCC2(C)C(C(=O)CC(O)C(F)(F)F)CCC12 (stereo not given),-6.35%,–
CNCC(O)c1cc(F)c(OCc2ccccc2)c(OCc2ccccc2)c1F (stereo not given),12.1%,–
Cc1ccc(NC(=O)CN(C)CC(=O)Nc2cccc(F)c2)cc1[N+](=O)[O-],–,11.6 µM (active)
O=C(Nc1cccc(OC(=O)N2CCCCC2)c1)N1CCOCC1,–,16.4 µM (active)
CC1CNCCN1c1ccc(Cl)cc1 (stereo not given),8.73%,–
O=C1NC(=O)C(CCOc2ccccc2)(CCc2ccccc2)C(=O)N1,-22.3%,–
CCC(=O)c1ccc(OCC(=O)N2CCN(CC(=O)Nc3ccc(C)cc3)CC2)cc1,0.865%,–
COC(=O)C1=C(c2ccc3ccccc3c2)C[C@@H]2CC[C@H]1N2C(=O)NCCO,-2.19%,–
CC(=O)c1c(O)n(C2CCCCCC2)c(=O)[nH]c1=O,-21.3%,–
CCCCC(=O)N/N=C/c1c(O)n(CCC2=CCCCC2)c(=O)[nH]c1=O,–,18.4 µM (active)
COC(=O)C1=C(c2ccc(F)cc2F)C[C@@H]2CC[C@H]1N2C(=O)NC1CC1,0.179%,–
COC(=O)C1=C(c2ccc(Cl)c(C(F)(F)F)c2)C[C@@H]2CC[C@H]1N2C(=O)NC(C)C,-21.4%,–
C[C@]12CC[C@H](O)CC1=C([N+](=O)[O-])CC1C2CC[C@@]2(C)C1CC[C@@H]2O (stereo not given in full),0.87%,–
CCC1(CC(C)c2ccccc2)C(=O)NC(=O)NC1=O (stereo not given),-20.9%,–
COC(=O)C1=C(c2ccc(F)cc2OCc2ccccc2)C[C@@H]2CC[C@H]1N2C(=O)NCc1ccc(Cl)cc1,–,23.1 µM (active)
COC(=O)C1=C(c2cc3ccccc3s2)C[C@@H]2CC[C@H]1N2C(=O)NC(C)C,-24.6%,–
CCCCC(=O)N/N=C/c1c(O)n(-c2ccccc2)c(=O)[nH]c1=O,5.34%,–
O=C1N=c2ccccc2=C/C1=C\c1c(O)[nH]c(=S)[nH]c1=O,-14.9%,–

Compound,"activity change, negative = inhibition",Potency
c1cc2c(cc1CCNC1CCCCCC1)OCO2,9.17%,–
Cc1ccccc1NC(=O)COC(=O)c1cc(C)n(C2CC2)c1C,3.85%,–
C[C@]12CCC3C(CC[C@H]4[C@H](O)[C@H](O)CC[C@]34C)C1CC[C@@H]2O (stereo not given in full),2.28%,–
CN1CCC(N(C)Cc2cccnc2)CC1,-8.41%,–
Cc1ccc(C(C)C)c(OCC(=O)N2CCN(CC(=O)N3CCOCC3)CC2)c1,8.39%,–
CCC(=NCCc1ccccc1)c1c(O)n(C2CCCCC2)c(=O)[nH]c1=O,–,20.6 µM (active)
O=C(O)c1cc[c]([Sb](=[O])([OH])[OH])cc1[N+](=O)[O-],13.5%,–
COC(=O)C1=C(c2c(C)noc2C)C[C@@H]2CC[C@H]1N2C(=O)NCc1ccc2c(c1)OCO2,-8.27%,–
CCOc1ccc(CNC(=O)c2cccc(Nc3nc4ccccc4n4nnnc34)c2)cc1OC,–,7.31 µM (active)
COC1=CC=C2[C@H]3Cc4ccc(OC)c5c4[C@@]2(CCN3C)C1O5 (stereo not given in full),-4.83%,–
CCCn1c(C(=O)c2ccccc2OC)nc2ccccc21,4.64%,–
CN(C)CC1Oc2ccccc2OC1(O)c1ccccc1 (stereo not given),–,14.6 µM (active)
COc1ccc(NC(=O)c2cn(CCC#N)nc2-c2ccc([N+](=O)[O-])cc2)cc1,2.75%,–
O=P1(Oc2ccccc2)CC(O)C(O)C(COCc2ccccc2)O1 (stereo not given),9.74%,–
C[C@]12CC[C@H](O)C[C@H]1CC[C@@H]1C2CC[C@]2(C)[C@@H](C3=CC(=O)OC3)[C@@H](O)C[C@]12O (stereo not given in full),–,1.84 µM (active)
COC(=O)[C@@H]1C(OC(=O)c2ccccc2)CC2CCC1N2C (stereo not given in full),0.299%,–
COC1C(O)C(C)OC(OC2CCC3(C=O)C(CCC4C3CCC3(C)C(C5=CC(=O)OC5)CCC43O)C2)C1O (stereo not given),–,0.0231 µM (active)
CC1C(=O)OC2CCN3CC=C(COC(=O)C(C)(O)C1(C)O)C23 (stereo not given),4.37%,–
O=C1C=C(NS(=O)(=O)c2ccccc2)C(=O)c2ccccc21,–,23.1 µM (active)
c1ccc(CCN2CCC3(CC2)OCCO3)cc1,1.07%,–
CC12CCC3C(CCC4CC(=O)CCC43C)C1CC(=NO)C2=O (stereo not given),-13.9%,–
O=c1[nH]c(CN2CC=C(c3ccccc3)CC2)nc2scc(-c3cccs3)c12,0.416%,–
COC(=O)C1=C(c2ccccc2)C[C@@H]2CC[C@H]1N2C(=O)NCc1ccco1,6.49%,–

Compound,"activity change, negative = inhibition",Potency
CCc1ccc(OCC(=O)N2CCN(CC(=O)Nc3ccccc3Cl)CC2)cc1,5.6%,–
CC[C@H]1CN2CCc3cc(OC)c(OC)cc3[C@@H]2C[C@@H]1C[C@H]1NCCc2cc(OC)c(OC)cc21,–,0.411 µM (active)
Oc1ccc2c3c1OC1[C@H](O)CC[C@@]4(O)[C@@H](C2)N(CC2CC2)CC[C@]314 (stereo not given in full),–,inactive
Cc1nn(-c2ccccc2)c(C)c1NC(=O)COC(=O)Cc1ccccc1,-2.94%,–
O=C(CCC(=O)N1C[C@H]2C[C@@H](C1)c1cccc(=O)n1C2)NCc1ccccc1C(F)(F)F,-12.9%,–
COCc1cc(OC(=O)N(C)C)nc(-c2ccc(C)c(Cl)c2)n1,-1.28%,–
CC/C(=N\NC(=O)c1ccccc1O)c1c(O)n(Cc2ccccc2)c(=O)[nH]c1=O,8.94%,–
CCN1C(=O)NC(=O)C2(CCCC2)C1=O,-20.2%,–
Cn1cc(/C=C/c2nc3ccccc3c(=O)n2-c2ccccc2)c2ccccc21,-22.8%,–
COc1cccc(CN2CCCC(C(=O)c3ccccc3SC)C2)c1O (stereo not given),-1.57%,–
COc1ccc(-c2nn(CCC#N)cc2C(=O)Nc2ccc(C(C)=O)cc2)cc1,-8.88%,–
Cc1ccc(Cl)cc1N1CCN(C(=O)C2CCC(CNS(=O)(=O)c3cccs3)CC2)CC1 (stereo not given),–,10.3 µM (active)
CC=C(C)C(=O)OC1CCN2CC=C(COC(=O)C(O)(C(C)OC)C(C)(C)O)C12 (stereo not given),-9.73%,–
C=C(C)C1(CCCC)C(=O)NC(=S)NC1=O,-1.08%,–
COc1cc(Cn2c(N)c(C(=O)NCc3ccco3)c3nc4ccccc4nc32)cc(OC)c1OC,-29.4%,–
COP(=O)(NS(=O)(=O)c1ccccc1)OC,0.416%,–
COc1ccc(C2NCc3ccc4c(c3-n3cccc32)OCO4)cc1OC (stereo not given),-14.8%,–
COc1cccc(C(=O)Nc2ccc(-c3cc(C(F)(F)F)nn3-c3ccccc3)cc2)c1,–,14.6 µM (active)
C[C@]12CCC3C(CC[C@H]4C[C@@H](O)CC[C@]34C)C1C[C@@H](O)[C@H]2O (stereo not given in full),-26.4%,–
CCN(CC)C(=O)Oc1ccc(NC(=O)N2CCOCC2)cc1,-7.97%,–
CCC(C)(O)C(=O)OC1C(=O)OC2CC3C(C)=CC(=O)C(O)C3(C)C3C4(O)OCC23C1C(C)C4O (stereo not given),–,0.58 µM (active)

# Reference: PubChem BioAssay AID504444 (National Center for Advancing Translational Sciences (NCATS), 2011)
